Laboratory results taken from PubChem BioAssay (EPA / NIEHS).
Records with an inconclusive call do not appear. Calls of active or inactive are those of the source. The calls were made as follows: active = hit-call score of the fitted dose curve at least 0.9, where 1 is the maximum; inconclusive = response in the unintended direction; inactive = score below 0.9.

What follows are compounds tested against human Protein Tyrosine Phosphatase Receptor Type C (PTPRC), PTPRC (gene 5788) (UniProt P08575) (assay: NVS_ENZ_hPTPRC: NovaScreen (NVS) Enzymatic Assay for human Protein Tyrosine Phosphatase Receptor Type C (PTPRC) (AID 2283212)).
human Protein Tyrosine Phosphatase Receptor Type C (PTPRC), PTPRC (gene 5788), sequence (P08575 whole entry, looked up): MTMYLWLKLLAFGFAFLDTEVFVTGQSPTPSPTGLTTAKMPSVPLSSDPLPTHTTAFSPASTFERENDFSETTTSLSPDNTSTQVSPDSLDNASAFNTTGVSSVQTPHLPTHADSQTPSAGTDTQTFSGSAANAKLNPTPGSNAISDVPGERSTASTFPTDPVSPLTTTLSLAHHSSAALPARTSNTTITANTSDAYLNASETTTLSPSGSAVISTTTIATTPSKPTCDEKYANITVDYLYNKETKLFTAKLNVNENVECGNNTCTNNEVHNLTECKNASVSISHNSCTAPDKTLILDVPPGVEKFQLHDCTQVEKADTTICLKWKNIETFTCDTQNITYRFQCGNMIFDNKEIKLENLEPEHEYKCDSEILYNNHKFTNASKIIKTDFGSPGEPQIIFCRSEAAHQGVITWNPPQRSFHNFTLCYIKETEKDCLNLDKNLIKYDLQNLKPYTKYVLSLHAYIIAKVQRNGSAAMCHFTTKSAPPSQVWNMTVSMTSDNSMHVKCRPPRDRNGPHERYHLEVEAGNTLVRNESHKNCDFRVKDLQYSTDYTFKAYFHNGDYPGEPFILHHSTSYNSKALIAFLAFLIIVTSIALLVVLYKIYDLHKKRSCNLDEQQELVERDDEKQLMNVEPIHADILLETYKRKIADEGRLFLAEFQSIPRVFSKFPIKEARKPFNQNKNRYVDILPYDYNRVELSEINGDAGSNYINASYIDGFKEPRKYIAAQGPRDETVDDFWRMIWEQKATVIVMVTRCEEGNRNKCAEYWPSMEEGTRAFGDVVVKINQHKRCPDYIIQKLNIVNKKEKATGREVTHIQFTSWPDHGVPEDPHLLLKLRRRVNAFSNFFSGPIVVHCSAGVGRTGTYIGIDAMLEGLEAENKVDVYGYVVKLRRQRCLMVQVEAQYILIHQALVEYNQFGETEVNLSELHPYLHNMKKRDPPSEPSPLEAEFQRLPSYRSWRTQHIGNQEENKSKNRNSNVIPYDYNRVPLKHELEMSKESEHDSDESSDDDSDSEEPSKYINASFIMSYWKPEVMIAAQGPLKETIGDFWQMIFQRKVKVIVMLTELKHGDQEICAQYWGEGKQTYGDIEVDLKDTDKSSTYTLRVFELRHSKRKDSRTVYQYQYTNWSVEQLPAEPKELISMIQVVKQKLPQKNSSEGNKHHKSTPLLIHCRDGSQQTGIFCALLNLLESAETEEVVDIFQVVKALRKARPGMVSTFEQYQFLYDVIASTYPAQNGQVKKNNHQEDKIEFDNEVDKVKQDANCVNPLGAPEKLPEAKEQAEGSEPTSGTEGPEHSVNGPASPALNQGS
Description: NVS_ENZ_hPTPRC is a biochemical, single-readout assay that uses extracted gene-proteins from yeast cells in a cell-free assay. Measurements were taken 1 hour after chemical dosing in a 96-well plate.NVS_ENZ_hPTPRC is one of one assay component(s) measured or calculated from the NVS_ENZ_hPTPRC assay. It is designed to make measurements of enzyme activity, a form of enzyme reporter, as detected with absorbance signals by Colorimetric technology.Data from the assay component NVS_ENZ_hPTPRC was analyzed into 1 assay endpoint. This assay endpoint, NVS_ENZ_hPTPRC, was analyzed in the positive analysis fitting direction relative to DMSO as the negative control and baseline of activity. Using a type of enzyme reporter, loss-of-signal activity can be used to understand changes in the enzymatic activity as they relate to the gene PTPRC. Furthermore, this assay endpoint can be referred to as a primary readout, because this assay has produced multiple assay endpoints where this one serves a enzymatic activity function. To generalize the intended target to other relatable targets, this assay endpoint is annotated to the phosphatase intended target family, where the subfamily is receptor tyrosine phosphatase.
Binding assays used specific radioligands (tritiated, iodinated) with non-radioactive competitive displacement ligands in agonist or antagonist protocols (as indicated) and various reference compounds and inhibitors to titrate specific binding to receptors and transporters. Most enzyme assays (CYPs, kinases, phosphatases, proteases, HDACs) used recombinant protein and specific substrates (fluorescence mostly, some colorimetric and radioactive) and inhibitors, followed by a biochemical separation of substrate and product. All assays for the biochemical HTS were initially run in duplicate at a single concentration (10 uM for CYP450 assays and 25 uM for all others). Assay-chemical combinations meeting a pre-defined threshold (e.g., 30% inhibition and other criteria defined below) were then run in singleton concentration-response format with maximum concentration of 20 uM for CYPs and 50 uM for all others. Each assay was run with positive and negative controls, and concurrent controls on every plate. The follow-up (secondary) screen tested active chemical-pairs in concentration series, as well as a few additional assays not tested in the primary screen, some selected negative inactives, and several cases re-run in the concentration series for confirmatory purposes.

SMILES	outcome	AC50
COC(=O)c1ccccc1N	inactive	
C[C@]12C=CC3=C4CCC(=O)C=C4CC[C@H]3[C@@H]1CC[C@@H]2O		9.63 µM (active)
[O-][Cl+]O	inactive	
ClCCOCCCl	inactive	
Cc1cccc(N)c1N		15.8 µM (active)
CN(C)[C@@H]1C(=O)C(C(N)=O)=C(O)[C@@]2(O)C(=O)C3=C(O)c4c(O)cccc4[C@@](C)(O)[C@H]3C[C@@H]12		15.6 µM (active)
CC(C)(C)C(O)(CCc1ccc(Cl)cc1)Cn1cncn1 (stereo unspecified)	inactive	
c1ccc(NNc2ccccc2)cc1		18.2 µM (active)
Nc1ccc(Cl)cc1N		16.2 µM (active)
O=[N+]([O-])c1ccc(Oc2ccc(Cl)cc2Cl)cc1	inactive	
CN(C)C(=O)Nc1ccc(Cl)cc1	inactive	
